Screening data from PubChem.
GPR151 activ – human GPR151 activation | 650,000 compounds, 1% hits | PathHunter beta-arrestin GPR151 cells, luminescence | AID 1508602 | activation, % at 11.2 µM | Q8TDV0; in the data active = activation above about 4.9%;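 also: 0% = median of compound wells and 100% = cells with positive control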
FBW7 activator – activators of human E3 ligase FBW7 | Q969H0 | AlphaScreen FBW7–phospho-cyclin E peptide binding, activator screen | normalized activity (activation), % at 26.1 µM | 650,000 compounds, 0.13% hits; in the data active = normalized activity above about 1.9%;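 also: purified mutant Fbw7 with reduced substrate affinity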
TEAD-YAP block – TEAD-YAP interaction inhibition; HEK-TIYL cells, TEAD-Gal4/YAP UAS-luciferase luminescence; inhibition, % at 9.12 µM; 640,000 compounds, 1.4% hits; in the data active = inhibition above about 32%;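 also: 0% = median of test compound wells and 100% = reference inhibitor wells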
MITF primary – human MITF inhibition, primary screen; O75030; AlphaScreen MITF homodimerization, bead proximity signal; inhibition, % at 2.6 µM; 650,000 compounds, 0.91% hits; in the data active = inhibition above about 50%;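 also: 0% = vehicle wells with protein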
Starred values were filed as active, the others as inactive; . = no result given. An excerpt weighted towards active compounds, which were near 3.5% of everything screened.

SMILES	GPR151 activ	FBW7 activator	TEAD-YAP block	MITF primary
CN1C(=O)C(=C/C=C/c2ccco2)C(=O)N(C)C1=S	-1	0	2	77*
Nc1c(S(=O)(=O)O)cc2c3c(cccc13)C(=O)N(CCO)C2=O	2	0	-2	72*
Cc1c(Cc2ccccc2)c(N2CCN(Cc3ccccc3)CC2)n2c(nc3ccccc32)c1C#N	2	2.0*	-8	8
COCCNC(=S)N/N=C/c1ccc(N2CCOCC2)cc1	-1	0	64*	-1
N/C(=N\N=C/c1ccc([N+](=O)[O-])cc1)N/N=C\c1ccc([N+](=O)[O-])cc1	0	4.3*	0	-16
CCCCCOC(=O)CSc1nc(N)c2c3c(sc2n1)CCCC3	-1	0	-5	1
CCc1cc(-c2n[nH]c(C)c2-c2nc3ccccc3s2)c(O)cc1OC	0	0	35*	7
Cc1noc(/C=C/c2ccco2)c1S(=O)(=O)N1CCC(C(=O)Nc2nccs2)CC1	0	0	-12	58*
CCOC(=O)c1[nH]c(C)c(C(=O)N2CCCCCC2)c1C	1	1	-8	20
COc1ccc(/C=C(\C#N)C(=O)c2c(C)[nH]c3ccccc23)cc1	-2	0	13	9
CCCNc1nc(Nc2ccccn2)nc2c1ncn2-c1ccccc1	-1	0	22	6
O=C(CCN1N=C(c2ccccc2)CCC1=O)NCc1ccc(Cl)cc1	0	0	-7	-3
O=C1c2ccccc2NC(c2ccc3c(c2)OCO3)N1Cc1ccccc1 (configuration not stated)	0	0	-6	-1
O=S(=O)(Nc1cccc(N2CCC(NCCc3ccco3)CC2)c1)c1ccc(F)cc1	1	1	-9	61*
CCOc1ccccc1-c1cc(C(=O)N/N=C(\C)c2cccs2)[nH]n1	0	0	49*	11
CC(C)C(=O)NCc1ccc2[nH]c3c(c2c1)CCCC3	-2	0	4	16
Cc1ccc(/C=C/C(=O)NC(C)c2ccccc2)o1 (configuration not stated)	1	0	5	4
COc1cc(OC)cc(-c2cc3nc(C)c(CCC(=O)O)c(C)n3n2)c1	1	0	56*	5
CCOc1ccc(-c2c3cc(O)c(=O)cc-3oc3cc(O)c(O)cc23)cc1	-1	0	-5	111*
O=C(O[C@@H]1Cc2c(O)cc(O)cc2O[C@@H]1c1ccc(O)c(O)c1)c1cc(O)c(O)c(O)c1	0	0	0	83*
CCOc1ccc(S(=O)(=O)N2CCN(CC(O)c3ccccc3)CC2)cc1 (configuration not stated)	-1	0	-6	-3
COc1ccc(OC)c(NC(=O)c2ccc(C)cc2)c1	0	0	-9	-2
O=C(CC1CCC1)Nc1cccc(Br)c1	1	0	-2	9
CC(=O)N1CCN(Cc2ccc3c(c2)CN(Cc2ccc(Cl)cc2)CCO3)CC1	0	0	47*	6
COc1ccc(-c2nc3cc(C)ccc3o2)cc1	-7	0	69*	0
SMILES	GPR151 activ	FBW7 activator	TEAD-YAP block	MITF primary
CCOC(=O)c1cnn(Cc2ccc(Cl)cc2)c1C	0	0	-9	10
COc1cc(C2C3=C(Nc4ncnn42)c2ccccc2CC3)cc(OC)c1OC (configuration not stated)	1	0	68*	13
Cc1ccc(OCC(=O)NC(=S)Nc2ccccn2)c(Br)c1	-2	0	88*	7
Cn1nc(CC(=O)Nc2ccc(F)cc2F)c2ccccc2c1=O	-1	0	34*	1
Cc1ccc2c(c1)sc(=NC(=O)c1cccs1)n2C	-9	0	74*	9
Oc1ccc(Br)cc1CN1CCN(Cc2cccnc2)CC1	-1	0	5	67*
FC(F)(F)c1ccc(Nc2nc(Nc3ccc(N4CCOCC4)cc3)c3ncn(-c4ccsc4)c3n2)cc1	-2	0	2	9
COc1ccc(N2CCN(C(=O)CSc3nc4[nH]ncc4c(=O)n3-c3ccccc3C)CC2)cc1	-1	0	29	12
O=[N+]([O-])c1ccc(CN2CCCCCC2)s1	-1	0	9	4
CC(NC(=O)C1(c2ccc(Cl)cc2)CC1)c1nc(-c2cccnc2)n[nH]1 (configuration not stated)	-1	0	9	-11
CCOC(=O)c1[nH]c2c(c1C)C(=O)CC(c1cc(OC)ccc1OC)C2 (configuration not stated)	1	0	44*	7
COc1cc(/C=C/c2[nH]c(=O)[nH]c(=O)c2[N+](=O)[O-])cc(Cl)c1O	0	0	2	11
c1nc2nc3c(c(Nc4ccc5c(c4)OCCO5)n2n1)CCC3	1	0	40*	-7
CC(=O)Nc1ccnn1C1CCN(Cc2cccc(Oc3ccccc3)c2)CC1	0	0	-5	-17
Clc1ccc2nc(-c3ccc4c(c3)OCO4)cn2c1	-9	0	73*	-16
O=c1oc2cc(Cl)c(O)cc2s1	1	-1	-2	19
CCOC(=O)N1CCN(Cc2ccc(OC)c(Br)c2)CC1	-1	0	-5	2
Cc1nc(C)n(-c2ccc(Nc3nccc(N(C)Cc4ccccc4)n3)cc2)n1	0	1	51*	24
O=C(c1ccccc1F)N1CCN(CC2CC3C=CC2C3)CC1 (configuration not stated)	0	0	5	39
Cn1nc(CC(=O)NCC2COc3ccccc3O2)c2ccccc2c1=O (configuration not stated)	0	0	36*	11
CSc1nc(N)c2c(n1)NC1=C(C(=O)CC(C)(C)C1)C2c1cccs1 (configuration not stated)	0	0	49*	9
O=C(Cc1ccccc1)NCCn1ncc2c(N3CCN(c4ccc(F)cc4)CC3)ncnc21	1	0	12	0
CCCc1ccc(C(=O)N2CCC(c3ccnc4nc(C(F)(F)F)nn34)CC2)o1	-1	0	-6	2
COc1ccc(/C=C2/C(=O)NN(c3ccc(F)c(Cl)c3)C2=O)cc1OC	-1	0	5	17
O/N=C1\CCc2c1[nH]c1ccc(C3CCCCC3)cc21	1	0	-3	1
SMILES	GPR151 activ	FBW7 activator	TEAD-YAP block	MITF primary
COc1ccc(CCNC(=O)COc2c(C)cccc2C)cc1	-2	0	-4	14
COc1cc(C2C=C(c3ccc(Cl)cc3)Nc3nnnn32)cc(OC)c1OC (configuration not stated)	-1	1	55*	23
Nc1ncnc(N/N=C/c2ccc3ncccc3c2)c1[N+](=O)[O-]	-1	0	86*	13
CC(C)n1cnc2c(NC3CC3)nc(Nc3cnccn3)nc21	2	0	38*	8
CN(C)/C=C/C=C1\CCc2ccccc2C1=O	0	0	-3	20
O=C(NCCCn1ccnc1)c1ccc(C#Cc2ccccc2)o1	2	0	35*	4
CCN1C(=O)/C(=C/c2ccccc2)SC1=Nc1cccc(C(=O)O)c1	1	0	-2	-3
COc1ccc(C(CC(=O)O)NC(=O)c2cccc(Cl)c2)cc1OC (configuration not stated)	0	0	-22	-18
